Compound activity deposited in PubChem BioAssay by National Center for Advancing Translational Sciences (NCATS).
IL-1B inflam inh: qHTS for Inhibitors of Inflammasome Signaling: IL-1-beta AlphaLISA Primary Screen | THP-1 LPS/ATP IL-1B secretion, AlphaLISA, 16 h; hits give low values | activity change, % at 57.5 µM | 360,000 tested, 4.7% active | AID 743279, 2014; in the data active = activity change below about -50%; inconclusive = mostly about -30% to -49%
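Secreted IL-1B measured by AlphaLISA bead assay after 16 h compound exposure of THP-1 cells; compounds (final up to 57.5 uM) added 1 h before LPS (250 ng/mL) and ATP (1.25 mM) stimulation; lower signal means less secretion.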
RORg inh: qHTS for inhibitors of ROR gamma transcriptional activity. 310,000 tested, 5.4% active. Drosophila S2 Gal4-RORgamma UAS-luciferase reporter, 20 h. Potency, µM (highest dose often 53.6 µM), for the others: top-dose activity change, negative = inhibition, most hits filed as inhibitors; note: potency is the fitted concentration of half-maximal effect; nearly all actives have a fitted effect of over 60% in size
Target sequence (P51450 whole entry, looked up, the tested form may be a part): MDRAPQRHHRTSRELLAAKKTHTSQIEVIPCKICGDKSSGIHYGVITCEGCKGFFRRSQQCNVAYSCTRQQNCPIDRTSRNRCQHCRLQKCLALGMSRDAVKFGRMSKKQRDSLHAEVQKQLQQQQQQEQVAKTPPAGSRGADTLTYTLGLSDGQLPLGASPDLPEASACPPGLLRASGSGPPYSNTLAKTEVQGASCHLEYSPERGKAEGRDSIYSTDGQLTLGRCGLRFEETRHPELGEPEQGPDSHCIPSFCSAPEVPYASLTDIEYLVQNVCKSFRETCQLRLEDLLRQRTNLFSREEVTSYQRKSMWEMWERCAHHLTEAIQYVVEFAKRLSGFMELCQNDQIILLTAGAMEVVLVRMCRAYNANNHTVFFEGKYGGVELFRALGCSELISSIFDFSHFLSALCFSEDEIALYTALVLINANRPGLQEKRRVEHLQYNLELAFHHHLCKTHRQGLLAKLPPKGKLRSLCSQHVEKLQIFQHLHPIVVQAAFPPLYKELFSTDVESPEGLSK
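Compounds are pin-transferred onto Drosophila Schneider cells expressing a copper-inducible Gal4–ROR gamma transactivation domain fusion. After 1 hr, copper sulfate is added to 700 uM final; luciferase is read 20 hr later.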
TDP1 cell CPT: qHTS for Inhibitors of human tyrosyl-DNA phosphodiesterase 1 (TDP1): qHTS in cells in presence of CPT; Potency, µM (doses to about 46.2 µM), for inactives: top-dose activity change, negative = growth inhibition, most hits filed as inhibitors; chicken DT40 Tdp1-/-;hTDP1 cells + 20 nM CPT, ATP luminescence, 48 h; 420,000 tested, 12% active; AID 686979, 2013; note: potency is the fitted concentration of half-maximal effect; nearly all actives have a fitted effect of over 55% in size
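Cell growth measured by CellTiter-Glo luminescence after a minimum 48 h, 37 C compound exposure with 20 nM CPT in Tdp1-knockout DT40 cells stably expressing hTDP1, seeded 400/well; qHTS titration format.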
TDP1 cell noCPT: qHTS for Inhibitors of human tyrosyl-DNA phosphodiesterase 1 (TDP1): qHTS in cells in absence of CPT | DT40 Tdp1-/- hTDP1 cells, no CPT, ATP luminescence, 48 h | Potency, µM (top dose mostly 46.2 µM), without a hit: top-dose activity change, negative = growth inhibition, usual class: inhibitors | 420,000 tested, 15% active | AID 686978, 2013; note: potency is the fitted concentration of half-maximal effect; nearly all actives have a fitted effect of over 55% in size
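Compound effects on proliferation are scored in DT40 Tdp1-/-;hTDP1 cells in the absence of CPT. ATP levels (CellTiter-Glo luminescence) are recorded after a ≥48 hr, 37 °C incubation.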
ELG1 repair inh: qHTS screen for small molecules that inhibit ELG1-dependent DNA repair in human embryonic kidney (HEK293T) cells expressing luciferase-tagged ELG1 | Potency, µM (series often up to 46.1 µM), for the others: at the highest dose activity change, negative = inhibition, hits mostly inhibitors | 330,000 tested, 2.3% active | AID 504467, 2011 | HEK293T ELG1-luciferase reporter, luminescence, 16 h; DNA damage induced by 5-fluorouridine; note: potency is the fitted concentration of half-maximal effect; nearly all actives have a fitted effect of over 55% in size
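In this reporter screen, reduction of luminescence relative to DMSO vehicle indicated activity. Compounds and 5-fluorouridine were added together to 2,000 cells per well, incubated for 16 hr at 37 °C, then developed with ONE-Glo.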
VP16 counter: VP16 counterscreen qHTS for inhibitors of ROR gamma transcriptional activity; 310,000 tested, 3.5% active; Potency, µM (series often up to 53.6 µM), without a hit: at the top dose activity, negative = inhibition, most hits filed as inhibitors; Drosophila S2 Gal4-VP16 UAS-luciferase, luminescence, 20 h;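 note: Gal4-VP16 expression switched on by copper sulfate through the metallothionein promoter; potency is the fitted concentration of half-maximal effect; nearly all actives have a fitted effect of over 50% in size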
Starred values were filed as active, the others as inactive; u = inconclusive; x = no result shown. The list is not random: actives were taken first. Their share in the collection is about 21%. Unless noted, calls come from the whole dose curve; as a rule, active = well fitted curve in the direction sought with a large enough effect; inconclusive = small, poorly fitted or top-dose-only effect, or another doubt; inactive = no such curve, though single readings can be large; an effect the other way counts as inactive or inconclusive. % is set by controls: 0 for no effect and ±100 for the full control effect.

SMILES	IL-1B inflam inh	RORg inh	TDP1 cell CPT	TDP1 cell noCPT	ELG1 repair inh	VP16 counter
Cc1cc(C)n2ncc(-c3cccc(Br)c3)c2n1	17	-23%	8%	-3%	u	-4%
O=C(c1c(F)cccc1F)N1CCN(c2cccc(C(F)(F)F)c2)CC1	-29	u	u	u	-25%	18µM*
Cc1cc2cc(CNC(=O)CC(C)C)ccc2n1C	-15	11%	-7%	1%	16%	0%
Cc1ccc(S(=O)(=O)NCc2ccccc2)cc1	0	u	u	u	3%	-11%
Cc1cc(C)nc(N/N=C/c2ccccc2OCc2ccc([N+](=O)[O-])cc2)n1	-4	14µM*	u	u	u	u
COc1cc(CN2CCCC(N3CCN(c4ccc(F)cc4)CC3)C2)ccc1F (stereo not given)	-21	-42%	21µM*	u	0%	-3%
c1ccc(C(c2ccccc2)c2noc(CN3CCN(CC4CC4)CC3)n2)cc1	-19	6%	15µM*	u	5%	-7%
Cc1ccnc(NS(=O)(=O)c2ccccc2)c1	1	x	3%	-25%	1%	x
COc1cc(C(=O)N2CCC(c3nc4ccccc4s3)CC2)cc(OC)c1OC	x	x	u	21µM*	x	x
COc1ccccc1NC(=O)C1CCCN(S(=O)(=O)c2cccc3nsnc23)C1 (stereo not given)	-6	10%	-25%	-26%	u	6%
CC(C)OP(=O)(c1ccc(N(C)C)cc1)C(O)c1ccc(C(C)C)cc1 (stereo not given)	-13	24%	-20%	-10%	u	-8%
CC(Sc1nc2ccc(C(=O)c3ccccc3)cc2[nH]1)C(=O)O (stereo not given)	4	21%	5%	0%	-5%	1%
CCOC(=O)N1CCC(NC(=O)CSCc2nc(-c3ccc(OCC)cc3)oc2C)CC1	-29	4%	u	u	13µM*	-4%
CCOc1ccc(NC(=O)C2C(c3ccccc3)C2(Cl)Cl)cc1 (stereo not given)	-9	37%	u	23µM*	u	2%
CCCCOc1cccc(C(=O)Nc2ccc(NC(=O)c3ccco3)cc2)c1	-1	-19%	-10%	-28%	0%	u
COc1ccc(NC(=S)NN(C)C(=S)Nc2ccc(OC)cc2)cc1	30	7.9µM*	u	u	u	u
CCN(CC)S(=O)(=O)c1ccc(-c2nnc(SCC(=O)N3c4ccccc4CC3C)n2CC)cc1 (stereo not given)	3	u	15µM*	21µM*	u	-14%
Cc1c(C(=O)Nc2nonc2-c2ccc(F)cc2)oc2ccc(F)cc12	60	8.9µM*	u	u	u	u
O=[N+]([O-])c1ccc(N/N=C/c2ccc(O)c(O)c2O)c(S(=O)(=O)N2CCOCC2)c1	5	-17%	4.1µM*	u	1%	1%
CCn1c(CN2CCOCC2)nc2cc(NC(=O)c3cccc([N+](=O)[O-])c3)ccc21	x	x	u	-27%	x	x
CC1=C(C(=O)N(C)C)CC(CC(=O)NCc2cccs2)C(=O)N1Cc1ccc(C(C)(C)C)cc1 (stereo not given)	-13	x	u	u	x	x
CCc1nnc(SCC(=O)Nc2ccc(F)cc2F)c2cc3sc(C)cc3n12	x	x	-2%	-14%	x	x
